Compounds with a hit are over-represented: about 3.5% of the library has one in this group of screens.
LmPK inh: blocks Leishmania mexicana pyruvate kinase activity | purified LmPK, Kinase-Glo ATP luminescence, 1 h | Potency, µM (doses to about 57.5 µM), without a hit: at the top dose activity change, negative = inhibition, hits mostly inhibitors | 290,000 tested, 0.37% active; further: on the % scale 0 is the no-effect control and ±100 the full control effect
Target sequence (Q27686 whole entry, looked up): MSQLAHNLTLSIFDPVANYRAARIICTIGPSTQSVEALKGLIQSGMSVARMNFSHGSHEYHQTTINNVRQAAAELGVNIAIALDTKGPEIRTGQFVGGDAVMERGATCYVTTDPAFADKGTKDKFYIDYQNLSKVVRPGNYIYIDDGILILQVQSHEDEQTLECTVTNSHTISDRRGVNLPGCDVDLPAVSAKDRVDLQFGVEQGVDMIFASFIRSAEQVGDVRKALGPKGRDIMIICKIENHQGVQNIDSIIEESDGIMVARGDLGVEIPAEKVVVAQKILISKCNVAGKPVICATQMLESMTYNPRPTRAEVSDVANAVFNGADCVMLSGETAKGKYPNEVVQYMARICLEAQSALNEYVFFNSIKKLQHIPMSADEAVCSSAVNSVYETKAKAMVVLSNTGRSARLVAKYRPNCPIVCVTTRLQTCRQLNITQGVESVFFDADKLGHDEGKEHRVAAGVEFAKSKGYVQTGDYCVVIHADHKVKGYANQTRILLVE
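In 50 mM imidazole pH 7.2 with 7 mM MgCl2, LmPK (0.1 nM) turned over PEP (0.5 mM) and ADP (0.1 mM) for 1 h at room temperature. Luciferase read-out of ATP.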
RE007 growth inh: less growth of the S. pombe RE007 Vpr strain. S. pombe RE007 Vpr strain, BacTiter-Glo ATP luminescence, 24 h. Potency, µM (series often up to 92.2 µM), inactives show top-dose activity change, negative = less growth, usual class: inhibitors. 360,000 tested, 0.21% active. AID 651644; active means well fitted falling curve with a large enough effect; inconclusive means small, poorly fitted or top-dose-only effect; inactive means no such curve, though single readings can be large or run the other way; further: on the % scale 0 is the no-effect control and ±100 the full control effect; nearly all actives have a fitted effect of over 50% in size
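Fission yeast strain RE007, carrying one chromosomally integrated HIV-1 vpr copy, was seeded at OD 0.01 in PMG+AL medium with 23 nL pinned compound. After 24 h at 30 °C and 99% humidity, viability was read by BacTiter-Glo luminescence.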
Sm TGR inh: blocks Schistosoma mansoni thioredoxin glutathione reductase; Q962Y6; purified TGR, DTNB reduction, TNB absorbance 405 nm; Potency, µM (titrated, usually from 114 µM), inactives show at the top dose activity change, negative = inhibition, usual class: inhibitors; 360,000 tested, 3% active; further: on the % scale 0 is the no-effect control and ±100 the full control effect; nearly all actives have a fitted effect of over 60% in size
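Kinetic colorimetric format: TGR-catalysed, NADPH-driven DTNB reduction monitored via TNB absorbance. Enzyme dispensed at 20 nM; compound exposure 15 min at room temperature before reaction start.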
FBPA Giardia inh: inhibitors of Giardia lamblia fructose-1,6-bisphosphate aldolase; 290,000 tested, 0.71% active; A8B2U2; purified Giardia FBPA; Potency, µM (doses to about 59.6 µM), for the others: at the highest dose activity, negative = inhibition, actives largely listed as inhibitors; AID 2451; further: on the % scale 0 is the no-effect control and ±100 the full control effect; nearly all actives have a fitted effect of over 55% in size
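Giardia FBPA (40 nM reagent) was preincubated 10 min at RT with compound (up to 57.5 uM final), then substrate plus GAPDH/TPI/NAD/arsenate coupling system with diaphorase/resazurin was added; resorufin fluorescence (525/598 nm) was read after 20 min.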
Tb PYK inh: blocks Trypanosoma brucei pyruvate kinase; Q57TT1; TbPYK enzyme, Kinase-Glo Plus ATP luminescence, 45 min; Potency, µM (series often up to 76.8 µM), for inactives: at the top dose activity, negative = inhibition, actives largely listed as inhibitors; 410,000 tested, 0.12% active; AID 624173; further: on the % scale 0 is the no-effect control and ±100 the full control effect; nearly all actives have a fitted effect of over 50% in size
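Luminescent Kinase-Glo Plus end-point after 45 min room-temperature reaction of T. brucei pyruvate kinase started with 130 uM ADP (final). Buffer TEA 50 mM pH 7.2 with KCl, MgCl2, BSA, Tween-20; titration-based qHTS with fitted concentration-effect curves.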
NS1 function inh: inhibitors of influenza NS1 protein function. 270,000 tested, 0.4% active. Potency, µM (top dose mostly 46.1 µM), for inactives: at the highest dose activity, positive = more growth. AID 2326; calls by dose curve; further: actives are rising curves; nearly all actives have a fitted effect of over 50% in size
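S. cerevisiae expressing influenza A NS1, grown in glucose, washed, then diluted 1:100 into pH 6.0 -URA galactose medium with 23 nl compound. Growth recovery read as OD600; NS1-free strain serves as control.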
An asterisk follows results filed as active. Unless noted, the call rests on the fitted dose curve; in most records, active means well fitted curve in the direction sought with a large enough effect; inconclusive means small, poorly fitted or top-dose-only effect, or another doubt; inactive means no such curve, though single readings can be large; an effect the other way counts as inactive or inconclusive. Potency means the concentration at half of the fitted maximal effect.

COc1ccc(NC(=O)c2cc3c(=O)n(Cc4cccs4)ccc3nc2C)c(OC)c1 was read as Sm TGR inh 11% and Tb PYK inh 0%.
`CCN(CC)c1ccc(C2Nc3cccc4cccc(c34)N2)c(O)c1` gave LmPK inh 0%, RE007 growth inh 14%, Sm TGR inh 22µM*, FBPA Giardia inh inconclusive, Tb PYK inh -9% and NS1 function inh 9%.
For CCOc1cc(C2c3c(n[nH]c3C)C(=O)N2c2ccc(Br)cc2)ccc1O (stereo not drawn) the results were LmPK inh 1%, RE007 growth inh -9%, Sm TGR inh 11µM*, FBPA Giardia inh -5%, Tb PYK inh 2% and NS1 function inh 4%.
Cc1cc(=O)[nH]c(N/N=C/c2ccccc2Cl)n1 was read as LmPK inh -6%, RE007 growth inh 25%, Sm TGR inh 6%, FBPA Giardia inh -8%, Tb PYK inh -14% and NS1 function inh 9%.
For O=c1c2ccccc2cnn1Cc1n[nH]c(=S)n1-c1cc(Cl)cc(Cl)c1 the results were LmPK inh -25%, RE007 growth inh 2%, Sm TGR inh -20%, FBPA Giardia inh 16%, Tb PYK inh 6.3µM* and NS1 function inh 21%.
For COC(CNC(=O)c1ccc(CS(=O)(=O)c2ccccc2)o1)OC the results were LmPK inh 6%, RE007 growth inh 1%, Sm TGR inh 18µM*, FBPA Giardia inh 3%, Tb PYK inh -9% and NS1 function inh 3%.
O=c1c(O)c(-c2cc(O)c(O)c(O)c2)oc2cc(O)cc(O)c12 was read as RE007 growth inh 14%, Sm TGR inh 3.5µM*, FBPA Giardia inh inconclusive, Tb PYK inh inconclusive and NS1 function inh 0%.
`O=C(c1ccc(Br)o1)N1CCC(c2nc3ccccc3[nH]2)CC1` gave RE007 growth inh inconclusive, Sm TGR inh 40µM* and Tb PYK inh -12%.
For Cc1ccc2[nH]c(=O)c(C(c3nnnn3CC3CCCO3)N3CCOCC3)cc2c1 (stereo not drawn) the results were LmPK inh 0%, RE007 growth inh inconclusive, Sm TGR inh -3%, FBPA Giardia inh -1%, Tb PYK inh -4% and NS1 function inh -2%.
`Cc1nn(-c2cc(C(F)(F)F)ccc2Cl)c2nc(C(Cl)(Cl)Cl)[nH]c(=O)c12` gave LmPK inh 0%, RE007 growth inh 16%, Sm TGR inh 20µM*, FBPA Giardia inh 20%, Tb PYK inh 2% and NS1 function inh -23%.
`CN(C)c1oc(-c2ccc(OCc3ccccc3)cc2)nc1C#N` gave LmPK inh 0%, RE007 growth inh 6%, Sm TGR inh 100µM*, FBPA Giardia inh -2%, Tb PYK inh -2% and NS1 function inh -15%.
CCN(CC)CCSc1nnc2c3cc(F)ccc3n(CC)c2n1 was read as Sm TGR inh -7% and Tb PYK inh -14%.
COc1ccc(Cc2ccccc2C(=O)O)cc1 was read as RE007 growth inh 10% and Tb PYK inh -5%.
N#Cc1c(Cl)nc(Cl)c2c1CCN(Cc1ccccc1)C2 was read as LmPK inh 4%, RE007 growth inh -4%, Sm TGR inh 35µM*, FBPA Giardia inh -15%, Tb PYK inh -3% and NS1 function inh -4%.
`CCN(CC)S(=O)(=O)c1ccc2c(c1)NC(=O)C1CCCN21` (stereo not drawn) gave LmPK inh 1%, RE007 growth inh -8%, Sm TGR inh inconclusive, FBPA Giardia inh 4%, Tb PYK inh 2% and NS1 function inh 7%.
For Cc1cccc(N2CCN(C(c3ccc(F)cc3)c3nnc(-c4ccccc4)o3)CC2)c1C (stereo not drawn) the results were Sm TGR inh -7% and Tb PYK inh 0%.
Screening Cc1sc2ccccc2[n+]1CC(=O)O returned LmPK inh -10%, RE007 growth inh 8%, Sm TGR inh 7%, FBPA Giardia inh inconclusive, Tb PYK inh inconclusive and NS1 function inh 10%.
Cc1c(OC(=O)N(C)C)ccc2c1O/C(=C\c1ccco1)C2=O was read as LmPK inh 2%, RE007 growth inh 6%, Sm TGR inh 11µM*, FBPA Giardia inh 7%, Tb PYK inh -19% and NS1 function inh -7%.
Screening CCc1ccc(NC(=O)CCCn2nc(C)c3c(C)n(-c4ccccc4)nc3c2=O)cc1 returned Sm TGR inh 0% and Tb PYK inh 4%.
For COc1ccc(-c2cc(C(F)(F)F)nc(SCC(=O)NCc3ccco3)n2)cc1OC the results were LmPK inh 3%, RE007 growth inh 15%, Sm TGR inh 45µM*, FBPA Giardia inh 2%, Tb PYK inh -11% and NS1 function inh 2%.
For CCOC(=O)CSc1cc(C)c(C#N)c2nc3ccccc3n12 the results were LmPK inh 2%, RE007 growth inh 2%, Sm TGR inh 2.5µM*, FBPA Giardia inh -16%, Tb PYK inh -17% and NS1 function inh -6%.
Screening C=C1CCN(Cc2ccccc2)S(=O)(=O)c2ccccc21 returned LmPK inh 6%, RE007 growth inh 0%, Sm TGR inh -5%, FBPA Giardia inh -25%, Tb PYK inh 2% and NS1 function inh -6%.
For COc1ccc(NC(=O)Nc2ccccc2OCc2cc(=O)n3ccccc3n2)c(OC)c1 the results were Sm TGR inh -4% and Tb PYK inh 5%.
For CC(C)CNS(=O)(=O)c1ccc(CCC(=O)NCc2ccncc2)cc1 the results were LmPK inh -3%, RE007 growth inh -13%, Sm TGR inh 8%, FBPA Giardia inh 0%, Tb PYK inh -4% and NS1 function inh 3%.
For CCOc1cc(CNC(=O)CSc2n[nH]c(-c3ccccc3)n2)cc(OCC)c1OCC the results were Sm TGR inh -6% and Tb PYK inh 1%.
Screening Cc1nc([N+](=O)[O-])c(Sc2nc3ccccc3n2C)n1Cc1ccccc1 returned LmPK inh -2%, RE007 growth inh -6%, Sm TGR inh 8.9µM*, FBPA Giardia inh -1%, Tb PYK inh -14% and NS1 function inh 2%.
`Cc1ccc2cc(C3CC(c4ccco4)=NN3S(C)(=O)=O)c(Cl)nc2c1` (stereo not drawn) gave LmPK inh 2%, RE007 growth inh -6%, Sm TGR inh 11µM*, FBPA Giardia inh -7%, Tb PYK inh -5% and NS1 function inh -5%.
CCCCC(CCC(=O)O)(C(=O)OCC)c1csc(Nc2ccc(OCC)cc2)n1 (stereo not drawn) was read as LmPK inh 1%, RE007 growth inh 0%, Sm TGR inh 50µM*, FBPA Giardia inh 2%, Tb PYK inh -8% and NS1 function inh 12%.
CCOC(=O)c1ccc(N2CCN(c3cc(Cl)ccc3C)CC2)c(NC(=O)Nc2cccc(OC)c2)c1 was read as Sm TGR inh 8% and Tb PYK inh 3%.
Cc1ccc(NC(=O)CC2C(=O)OCC3CCCCN32)cc1Cl (stereo not drawn) was read as LmPK inh 1%, RE007 growth inh inconclusive, Sm TGR inh -3%, FBPA Giardia inh -4%, Tb PYK inh -2% and NS1 function inh -1%.
